System: LXRa homodimer (NR concentration 270 nM)
Assay: PBM binding z-score (relative to random genomic background probes); higher = stronger binding; sequences stand for … in GC…GCGATTGACAGCGTAGAATGAAGG
Summary of the method: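 Each nuclear receptor dimer, without ligand, was incubated for 1 h on custom Agilent 4×180K protein-binding microarrays. Binding was detected with antibodies against each partner (one per run), and scanned fluorescence was regression-normalized. The binding z-scores are referenced to random human genomic background probes.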

How did the PBM binding z-score turn out when CGTCCAAGGCCAAGGTCAGTGAAAGAGACTCGAA was run?
Its PBM binding z-score is -0.343.

CCGACTGGGCCAAGGTTACCATAACGCACAGCCA was tested. Which PBM binding z-score did it give?
Its PBM binding z-score is -0.181.

AGTCATAGTTCAGGACGAGGTAACGTAAAGCACG was tested. Which PBM binding z-score did it give?
The PBM binding z-score was -0.0495.

How did the PBM binding z-score turn out when CGAACTAGGTCAAGGACAGTTAATCTCCGCACGC was run?
The PBM binding z-score was 0.153.

For ATCTCTAGGTAAAAGCTCAGTGAATCCCGAGGAT, which PBM binding z-score is on record?
Its PBM binding z-score is -0.281.

CGTCCAAGGTCGATGCTAGGTCAGTGAAAGCATT was tested. Which PBM binding z-score did it give?
Its PBM binding z-score is -0.14.

With CGTCCAAGGTCAATGCTAGGTCAGTCAAAGCATT as the sequence, how does the PBM binding z-score read?
The PBM binding z-score was 3.

TCTTGTAGATCATTAGAGGTTAAGAAAGTGCGCT was tested. Which PBM binding z-score did it give?
The PBM binding z-score was 1.68.

CGAACGAGGGCATGATTTGATAGCAAATGCCGAT was tested. Which PBM binding z-score did it give?
The PBM binding z-score was -0.301.

With CGGCCTAGGTCAGGGCCAGTATAGGAGGAACGTT as the sequence, how does the PBM binding z-score read?
Its PBM binding z-score is -0.463.

With CAAACTAGGTCACAGAGGTCATAGTCCGTGCGTA as the sequence, how does the PBM binding z-score read?
The PBM binding z-score was 6.94.

With GCTAGCAGGCCATTTGGGTCATTCAATGACGGGC as the sequence, how does the PBM binding z-score read?
Its PBM binding z-score is -0.598.

Which PBM binding z-score does the source give for CCTAATGGGCCAAGGTCATTGATCAGTCAAAGCA here?
Its PBM binding z-score is 1.04.

Which PBM binding z-score does the source give for GCGACTGGGGCATCAGCAGATTACCATAACTTAA here?
Its PBM binding z-score is -0.401.

Which PBM binding z-score does the source give for TCTCGGAGGACACGAAGGTCCGAGCTTTCCAGAG here?
Its PBM binding z-score is -0.723.

With ACAGACAGATGAGTGAAGGTAACTCAGCTGGACG as the sequence, how does the PBM binding z-score read?
The PBM binding z-score was -0.336.

Which PBM binding z-score does the source give for CCTTACGGGTCACTCCAGGTAATAGCATCGGAGT here?
The PBM binding z-score was 0.164.

Which PBM binding z-score does the source give for CCTACTGGCCCAAAAAGGTCATTGATGCCGATAA here?
Its PBM binding z-score is 3.88.

Which PBM binding z-score does the source give for CGAACTAGGTCAGAAGAGGACAGTGAAGGATGAT here?
Its PBM binding z-score is -0.161.

ATACCAAGGTGATCGTGAGGTCGTGGATACTAAC was tested. Which PBM binding z-score did it give?
Its PBM binding z-score is 0.515.

With TGTCACAGTTCAAAGGTAACGTAAGTATCCACAC as the sequence, how does the PBM binding z-score read?
Its PBM binding z-score is 0.785.

ATCTCTAGGTAAAGATAATTCAGTGAATGCAAAT was tested. Which PBM binding z-score did it give?
The PBM binding z-score was 0.217.
